# Records with an inconclusive call do not appear. A call without a number means that no potency is given here. Calls of active or inactive are those of the source. Calls follow the shape of the dose curve; as a rule, active = well fitted cell-killing curve with a large enough effect in the repeat runs; inconclusive = weak or mixed curves, or effect the other way; inactive = flat fitted curve, though single readings scatter.
# Test: cAMP Responsive Elements (CRE) small molecule antagonists, cell-based qHTS assay: qHTS cell viability counter screen (AID 2060913); also: nearly all actives have a fitted effect of over 40% in size
# Conditions: CRE-bla HEK293T viability, CellTiter-Glo luminescence, 5 h; series mostly up to 92.4 µM
# How it was run: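 Steps: cells plated and held 18 hrs at 37 C/5% CO2; compounds and NKH477 (0.25 uM final) added; 3 hrs incubation; reporter substrate read; CellTiter-Glo added to measure cytotoxicity by luminescence.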
row,SMILES,Potency
1,CCOC(=O)n1ccn(C)c1=S,inactive
2,CCOC(=O)C1=C[C@]2(CC)CCCN3CCc4c(n1c1ccccc41)[C@@H]32,inactive
3,Cc1cn([C@H]2C[C@H](N=[N+]=[N-])[C@@H](CO)O2)c(=O)[nH]c1=O,inactive
4,CCC(C)(C)C(=O)O[C@H]1C[C@@H](C)C=C2C=C[C@H](C)[C@H](CC[C@@H]3C[C@@H](O)CC(=O)O3)[C@H]21,inactive
5,CC(C)(c1ccc(O)cc1)c1ccc(O)cc1,inactive
6,NC1=NCC2c3ccccc3Cc3ccccc3N12 (configuration not stated),inactive
7,CCC(C(=O)O)c1ccc(N2Cc3ccccc3C2=O)cc1 (configuration not stated),inactive
8,c1ccc(-c2ccccn2)nc1,inactive
9,CCCCOc1ccc(CC(=O)NO)cc1,inactive
10,OCc1ccc(Cl)cc1Cl,inactive
11,[Cl][Eu]([Cl])[Cl],inactive
12,CCCCCCCC/C=C\CCCCCCCC(=O)O,inactive
13,CC(C)CCOC(=O)/C=C/c1ccccc1,inactive
14,C#C[C@]1(O)CC[C@H]2[C@@H]3[C@H](C)CC4=C(CCC(=O)C4)[C@H]3CC[C@@]21C,inactive
15,CN=C(NC#N)NCCSCc1csc(N=C(N)N)n1,inactive
16,CCN(CC)c1ccc2c(C)cc(=O)oc2c1,inactive
17,CCN1C=CN(C)C1C (configuration not stated),inactive

# Test: cAMP Responsive Elements (CRE) small molecule agonists, cell-based qHTS assay: qHTS cell viability counter screen (AID 2060914); also: nearly all actives have a fitted effect of over 50% in size; also: potency is read from the fitted curve at half-maximal effect
# Conditions: CRE-bla HEK293T viability, CellTiter-Glo luminescence, 5 h; series mostly up to 92.4 µM
# How it was run: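 Cytotoxicity was measured as ATP luminescence (CellTiter-Glo, 30 min at room temperature) in the same wells as the CRE-bla FRET read-out. HEK293T CRE-bla cells had 3 h compound exposure at 37C/5% CO2.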
row,SMILES,Potency
1,CCCC(CCC)C(=O)O,inactive
2,CCCc1c2oc(C(=O)O)cc(=O)c2cc2c(=O)cc(C(=O)O)n(CC)c12,inactive
3,Cc1ccc(O)c(C(=O)c2ccccc2)c1,inactive
4,CC(O)c1ccccc1 (configuration not stated),inactive
5,C[C@]12CC[C@@H]3c4ccc(O)cc4CC[C@H]3[C@@H]1CC[C@@H]2OC(=O)CCC1CCCC1,inactive
6,COc1ccc2c(c1)C(=O)N(CCc1ccc(S(=O)(=O)NC(=O)NC3CCCCC3)cc1)C(=O)C2(C)C,inactive
7,CC(C=O)Cc1ccc(C(C)C)cc1 (configuration not stated),inactive
8,CCCCCCCCc1ccc(S(=O)(=O)O)cc1,inactive
9,CC(C)(C)CC(C)(C)c1ccc(O)c(-n2nc3ccccc3n2)c1,9.69 µM (active)
10,CC(C)(C)c1ccc(S)cc1,inactive
11,Brc1c2ccccc2cc2ccccc12,inactive
12,CC(C)(C)c1cccc(C(C)(C)C)c1O,inactive
13,CC1=C(/C=C/C(C)=C/C=C/C(C)=C/C(=O)O)C(C)(C)CCC1,inactive
14,Cc1ccnc(N)c1,inactive
15,OCC1CC=CCC1 (configuration not stated),inactive
16,CCN(CC)CCNC(=O)c1cc(S(C)(=O)=O)ccc1OC,inactive
17,NS(=O)(=O)c1cc(C(=O)O)cc(N2CCCC2)c1Oc1ccccc1,inactive
18,C=C(C)C(=O)OC(C)C,inactive
19,C=C(C)C(=O)OCC(O)CO (configuration not stated),inactive
20,C[C@@H]1CCN(C(=O)[C@H](CCCN=C(N)N)NS(=O)(=O)c2cccc3c2NC[C@H](C)C3)[C@@H](C(=O)O)C1,inactive

row,SMILES,Potency
1,OCC(CBr)(CBr)CBr,inactive
2,O=C(O)C(Cc1cc(I)c(O)c(I)c1)c1ccccc1 (configuration not stated),inactive
3,NCCS,inactive
4,CCOC(=O)n1ccn(C)c1=S,inactive
5,CCOC(=O)C1=C[C@]2(CC)CCCN3CCc4c(n1c1ccccc41)[C@@H]32,inactive
6,Cc1cn([C@H]2C[C@H](N=[N+]=[N-])[C@@H](CO)O2)c(=O)[nH]c1=O,inactive
7,CCC(C)(C)C(=O)O[C@H]1C[C@@H](C)C=C2C=C[C@H](C)[C@H](CC[C@@H]3C[C@@H](O)CC(=O)O3)[C@H]21,inactive
8,CC(C)(c1ccc(O)cc1)c1ccc(O)cc1,inactive
9,NC1=NCC2c3ccccc3Cc3ccccc3N12 (configuration not stated),inactive
10,CCC(C(=O)O)c1ccc(N2Cc3ccccc3C2=O)cc1 (configuration not stated),inactive
11,c1ccc(-c2ccccn2)nc1,inactive
12,CCCCOc1ccc(CC(=O)NO)cc1,inactive
13,OCc1ccc(Cl)cc1Cl,inactive
14,[Cl][Eu]([Cl])[Cl],inactive
15,CCCCCCCC/C=C\CCCCCCCC(=O)O,inactive
16,CC(C)CCOC(=O)/C=C/c1ccccc1,inactive
17,C#C[C@]1(O)CC[C@H]2[C@@H]3[C@H](C)CC4=C(CCC(=O)C4)[C@H]3CC[C@@]21C,inactive
18,CN=C(NC#N)NCCSCc1csc(N=C(N)N)n1,inactive
19,CCN(CC)c1ccc2c(C)cc(=O)oc2c1,inactive
20,CCN1C=CN(C)C1C (configuration not stated),inactive

# — PubChem BioAssay (Tox21)
